Calls of active or inactive are those of the source.
Legend:
[1] = E. coli DRC41 culture turbidity changes, primary screen, E. coli filamentation inducer project, strain DRC41, OD650, 48 h (AID 1152);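 also: E. coli MC1000 strain DRC41 lacking acrAB efflux pump and sulA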; conditions: E. coli DRC41 (acrAB sulA), higher = more signal, called active from +8 up or from −8 down
[2] = small-molecule binders of probe aLefty1, primary screen, biochemical, small-molecule microarray, 635/667 nm fluorescence (AID 1153); conditions: higher = more signal;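 also: score merges spot fluorescence with signal-to-noise ratio from the scanned slide images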
[3] = PSAC antagonists in infected red cells, primary screen, cell-based, P. falciparum Indochina, OD700, 1 h (AID 1154); conditions: P. falciparum Indochina infected RBC osmotic lysis, higher = more signal, called active from +8 up or from −8 down
[4] = PSAC antagonists in infected red cells, primary screen, cell-based, P. falciparum Indochina, OD700, 2 h (AID 1155);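 also: lysis reports solute entry through the parasite surface anion channel PSAC; channel blockers reduce lysis of infected cells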; conditions: P. falciparum Indochina infected erythrocytes, osmotic lysis OD700; higher = more signal, called active from +8 up or from −8 down
[5] = osmotic lysis modulators in infected erythrocytes, primary screen, PSAC antagonist project, cell-based, P. falciparum Indochina, OD700, 3 h (AID 1156); conditions: higher = more signal, called active from +8 up or from −8 down
[6] = PSAC antagonists in infected red cells, primary screen, cell-based, P. falciparum Indochina, OD700, 18 h (AID 1157); conditions: P. falciparum Indochina infected erythrocytes, osmotic lysis OD700, 18 h; higher = more signal, called active from +8 up or from −8 down
[7] = modulators of S6 phosphorylation in cells, primary screen, cell-based, A549, cytoblot, luminescence, serum-stimulated (AID 1158); conditions: A549 phospho-S6 cytoblot, 5 h, higher = more signal;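 also: serum-stimulated A549 lung adenocarcinoma cells; signal is phosphorylated S6 detected by cytoblot immunostaining with HRP secondary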
[8] = target: NADPH oxidase 2 (Homo sapiens) (UniProt P04839); assay: NOX2-dependent H2O2 signal modulators, primary screen, NOX inhibitor project, cell-based, HEK293-NOX2, PMA-stimulated, Amplex Red fluorescence (AID 1159); conditions: 45 min, higher = more signal, called active from +8 up or from −8 down; also: test concentration not given here
[9] = target: NADPH oxidase 4 (Homo sapiens) (UniProt Q9NPH5); assay: NOX4-dependent H2O2 signal modulators, primary screen, NOX inhibitor project, cell-based, HEK293-NOX4, tetracycline-induced, Amplex Red fluorescence (AID 1160); conditions: 45 min, higher = more signal, called active from +8 up or from −8 down
[10] = target: NADPH oxidase 5 (Homo sapiens) (UniProt Q96PH1); assay: NOX5-dependent H2O2 signal modulators, primary screen, NOX inhibitor project, cell-based, HEK293-NOX5, Amplex Red fluorescence (AID 1161); conditions: HEK293-NOX5, ionomycin, 45 min, higher = more signal
Sequence of NADPH oxidase 5 (Homo sapiens) (Q96PH1 whole entry, looked up): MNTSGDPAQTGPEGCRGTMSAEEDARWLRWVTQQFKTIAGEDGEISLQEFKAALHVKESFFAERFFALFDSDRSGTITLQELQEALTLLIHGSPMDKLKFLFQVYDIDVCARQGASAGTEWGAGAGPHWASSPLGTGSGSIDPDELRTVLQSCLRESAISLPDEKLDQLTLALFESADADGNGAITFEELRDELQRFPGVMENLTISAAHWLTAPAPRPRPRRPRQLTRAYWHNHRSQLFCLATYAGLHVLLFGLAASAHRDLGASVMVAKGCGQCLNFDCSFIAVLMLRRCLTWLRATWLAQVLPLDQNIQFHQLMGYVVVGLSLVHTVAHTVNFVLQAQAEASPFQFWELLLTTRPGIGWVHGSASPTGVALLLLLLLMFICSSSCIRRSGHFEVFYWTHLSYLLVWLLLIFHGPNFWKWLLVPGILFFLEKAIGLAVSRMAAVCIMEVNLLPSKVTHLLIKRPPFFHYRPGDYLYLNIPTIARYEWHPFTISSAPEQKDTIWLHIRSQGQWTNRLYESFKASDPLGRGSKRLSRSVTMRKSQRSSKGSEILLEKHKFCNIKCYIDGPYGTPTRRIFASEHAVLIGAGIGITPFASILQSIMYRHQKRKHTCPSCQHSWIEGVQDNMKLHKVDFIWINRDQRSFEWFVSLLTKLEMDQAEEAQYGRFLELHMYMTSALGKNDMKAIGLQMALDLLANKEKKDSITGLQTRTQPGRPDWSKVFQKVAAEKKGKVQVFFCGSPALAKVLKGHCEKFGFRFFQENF

Sequence of NADPH oxidase 4 (Homo sapiens) (Q9NPH5 whole entry, looked up): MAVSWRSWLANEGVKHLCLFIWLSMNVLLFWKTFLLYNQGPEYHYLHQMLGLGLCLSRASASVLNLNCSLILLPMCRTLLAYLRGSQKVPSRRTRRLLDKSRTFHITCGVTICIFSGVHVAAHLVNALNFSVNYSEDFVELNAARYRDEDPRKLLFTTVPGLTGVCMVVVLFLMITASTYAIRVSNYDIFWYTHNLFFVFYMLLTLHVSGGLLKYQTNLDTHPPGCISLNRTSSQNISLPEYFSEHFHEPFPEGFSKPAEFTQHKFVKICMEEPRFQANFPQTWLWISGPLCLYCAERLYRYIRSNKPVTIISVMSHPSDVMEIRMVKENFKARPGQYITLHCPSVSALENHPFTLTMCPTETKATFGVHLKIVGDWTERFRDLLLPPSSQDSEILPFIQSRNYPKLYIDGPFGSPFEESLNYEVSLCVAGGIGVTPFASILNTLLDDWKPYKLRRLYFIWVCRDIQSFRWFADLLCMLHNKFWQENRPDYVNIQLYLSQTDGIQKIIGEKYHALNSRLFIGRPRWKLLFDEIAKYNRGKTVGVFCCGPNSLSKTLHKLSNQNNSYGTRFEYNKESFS
Sequence of NADPH oxidase 2 (Homo sapiens) (P04839 whole entry, looked up): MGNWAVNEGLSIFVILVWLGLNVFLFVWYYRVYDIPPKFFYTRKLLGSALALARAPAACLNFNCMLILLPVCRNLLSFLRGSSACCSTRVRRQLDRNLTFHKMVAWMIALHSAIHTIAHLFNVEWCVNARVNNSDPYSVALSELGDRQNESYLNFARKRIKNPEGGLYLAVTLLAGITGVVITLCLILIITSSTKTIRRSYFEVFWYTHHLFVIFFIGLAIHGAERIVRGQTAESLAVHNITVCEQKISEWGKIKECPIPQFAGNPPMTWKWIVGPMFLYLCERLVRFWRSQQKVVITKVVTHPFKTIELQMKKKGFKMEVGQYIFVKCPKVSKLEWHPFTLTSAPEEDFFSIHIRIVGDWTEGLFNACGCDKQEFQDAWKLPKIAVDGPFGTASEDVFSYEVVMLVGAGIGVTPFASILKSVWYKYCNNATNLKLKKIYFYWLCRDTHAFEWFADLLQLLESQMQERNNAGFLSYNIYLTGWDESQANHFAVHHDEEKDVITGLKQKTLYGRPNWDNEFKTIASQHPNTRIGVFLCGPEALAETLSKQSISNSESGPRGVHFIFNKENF

| Structure (SMILES) | z-score [1] | composite z-score [2] | z-score [3] | z-score [4] | z-score [5] | z-score [6] | z-score [7] | z-score [8] | z-score [9] | z-score [10] |
| --- | --- | --- | --- | --- | --- | --- | --- | --- | --- | --- |
| COCCOC(=O)N1C(=O)[C@@]2(c3cc(C#Cc4ccc(OC)cc4)ccc31)[C@H](C(N)=O)[C@H]1C(=O)O[C@H](c3ccccc3)[C@H](c3ccccc3)N1[C@@H]2c1ccc(O)cc1 | 1.52 (inactive) | 0.649 | 0.429 (inactive) | -0.359 (inactive) | -0.939 (inactive) | -1.13 (inactive) | 2.93 | -0.0615 (inactive) | 0.893 (inactive) | 0.128 |
| CC(C)(C)OC(=O)CC[C@]1(C(=O)NCC(O)CO)N=C(c2ccc(OCCCO)cc2)O[C@H]1c1ccccc1CN=[N+]=[N-] (stereo not given in full) | -0.207 (inactive) | 0.975 | 17.2 (active) | 2.39 (inactive) | 0.471 (inactive) | 0.297 (inactive) | -0.832 | 1.38 (inactive) | 1.57 (inactive) | 2.2 |
| O=C1O[C@H](c2ccccc2)[C@H](c2ccccc2)N2[C@H]1[C@@H](C(=O)NC[C@H](O)c1ccccc1)[C@]1(C(=O)Nc3ccc(C#CC4(O)CCCCCC4)cc31)[C@H]2c1ccccc1OCCO | 0.0511 (inactive) | 0.701 | 3.8 (inactive) | 2.21 (inactive) | -0.957 (inactive) | 2.07 (inactive) | -0.0056 | 0.65 (inactive) | 0.267 (inactive) | 1.39 |
| CC(C)[C@H]1COC(=O)N1C(=O)[C@H]1[C@@H](c2ccccc2)N(c2ccccc2)O[C@@H]1C | 1.46 (inactive) | -0.147 | 0.744 (inactive) | 0.233 (inactive) | -0.648 (inactive) | 0.206 (inactive) | 0.958 | -0.515 (inactive) | -0.138 (inactive) | -2.5 |
| CO[C@H]1O[C@H](CO)[C@@H](OC(=O)Nc2ccc(C(F)(F)F)cc2)[C@H](OC(=O)Nc2ccccc2)[C@@H]1OC(=O)Nc1ccccc1 | -0.744 (inactive) | -0.407 | 7.34 (inactive) | 1.01 (inactive) | -0.886 (inactive) | 0.863 (inactive) | -0.143 | 0.179 (inactive) | -0.513 (inactive) | -0.468 |
| NC(=O)[C@]1(Cc2ccccc2)N=C(c2ccc(OCCCO)cc2)O[C@@H]1c1ccccc1 | -0.465 (inactive) | 0.351 | 26.5 (active) | 15.6 (active) | 0.531 (inactive) | 2.19 (inactive) | -0.0349 | -0.273 (inactive) | -0.228 (inactive) | 0.575 |
| COc1ccc([Si](C)(C)[C@H]2[C@H](CC(=O)N3CCC[C@H]3CO)O[C@@]3(C(=O)N(c4ccccc4)c4ccccc43)[C@@H]2C)cc1 | 3.01 (inactive) | 0.228 | 1.84 (inactive) | -0.132 (inactive) | -0.0926 (inactive) | -0.284 (inactive) | 1.48 | 1.44 (inactive) | 1.46 (inactive) | 1.96 |
| [N-]=[N+]=Nc1ccccc1C[C@]1(C(=O)N2CCCCC2)N=C(c2ccc(OCCCO)cc2)O[C@H]1c1ccccc1N=[N+]=[N-] | -0.866 (inactive) | 0.568 | 30.1 (active) | 28.3 (active) | 2.73 (inactive) | 7.18 (inactive) | -0.359 | -2.39 (inactive) | 0.341 (inactive) | -1.08 |
| Cc1ccc(N2C(=O)c3ccccc3[C@](C)(C(=O)NCCN3CCOCC3)[C@@H]2c2ccc(CO)cc2)nc1 | -0.285 (inactive) | -0.229 | 1.12 (inactive) | 0.645 (inactive) | 2.69 (inactive) | 0.178 (inactive) | -0.113 | 1.86 (inactive) | 0.236 (inactive) | 0.286 |
| C=C(COC)C(=O)CC[C@@H](OC(=O)c1ccccc1-c1ccccc1C(=O)O)c1ccc(CO)o1 | -0.448 (inactive) | -0.0032 | 0.508 (inactive) | 0.802 (inactive) | -2.11 (inactive) | 0.698 (inactive) | -1 | -3.41 (inactive) | -1.58 (inactive) | -3.07 |
| COC(=O)[C@@]1(Cc2ccccc2)[C@H]2c3cc(C(=O)N(C)C)n(Cc4ccccc4)c3C[C@H]2CN1C(=O)c1ccccc1 | -1.39 (inactive) | 0.177 | 1.54 (inactive) | 0.488 (inactive) | 0.775 (inactive) | 0.667 (inactive) | -0.608 | 0.543 (inactive) | -0.0416 (inactive) | -0.0705 |
| COc1ccccc1CN1C(=O)c2ccccc2[C@](Cc2ccccc2I)(C(=O)NCc2ccccc2)[C@@H]1c1ccc(CO)cc1 | -0.0738 (inactive) | 0.183 | 2.14 (inactive) | -0.0098 (inactive) | 0.826 (inactive) | -0.308 (inactive) | -0.266 | 0.102 (inactive) | 0.377 (inactive) | 1.34 |
| O=C1O[C@H](c2ccccc2)[C@H](c2ccccc2)N2[C@H]1[C@@H](C(=O)NC[C@H](O)c1ccccc1)[C@]1(C(=O)Nc3ccc(C#CC4=CCCCC4)cc31)[C@H]2c1ccc(O)cc1 | 1.8 (inactive) | -0.0418 | 1.35 (inactive) | 0.393 (inactive) | -0.693 (inactive) | -0.521 (inactive) | 1.98 | 2.08 (inactive) | 0.754 (inactive) | -0.0561 |
| COc1ccc(C(=O)Nc2cccc(CN3C(=O)[C@@]4(O[C@@H](CC(=O)N5Cc6ccccc6C[C@H]5CO)[C@H]([Si](C)(C)c5ccc(OC)cc5)[C@H]4C)c4ccccc43)c2)cc1 | -0.333 (inactive) | 0.139 | 4.24 (inactive) | 1.49 (inactive) | 0.712 (inactive) | 0.768 (inactive) | 1.33 | -1.03 (inactive) | 0.0938 (inactive) | -0.713 |
| CCCCN1CC=CC23O[C@@H]4/C=C\CCCOC(=O)C4[C@H]2C(=O)N(C(C)CO)[C@@H]3C1=O (stereo not given in full) | 0.65 (inactive) | -0.206 | 1.43 (inactive) | 1.06 (inactive) | 1.96 (inactive) | 0.405 (inactive) | 0.199 | 0.889 (inactive) | 0.124 (inactive) | 1.5 |
| C=CCNC(=O)[C@@H]1[C@H]2C(=O)O[C@H](c3ccccc3)[C@H](c3ccccc3)N2[C@H](c2ccccc2OCCO)[C@@]12C(=O)N(C(=O)OCCOC)c1ccc(C#CCC(C(=O)OC)C(=O)OC)cc12 | 0.0535 (inactive) | 1.51 | 1.78 (inactive) | 0.931 (inactive) | 0.222 (inactive) | 0.506 (inactive) | 0.273 | 0.793 (inactive) | 0.966 (inactive) | 1.07 |
| COc1ccccc1CN1C(=O)c2ccccc2[C@](Cc2ccccc2I)(C(=O)NC2CC2)[C@@H]1c1ccc(CO)cc1 | 0.203 (inactive) | -0.25 | 11.4 (active) | 1.35 (inactive) | 2.38 (inactive) | 0.99 (inactive) | -0.154 | -0.975 (inactive) | -0.89 (inactive) | -2.08 |
| CCCC[C@H]1OB(O)C[C@H]2C1=C(COc1ccccc1)C[C@H]1C(=O)N(Cc3ccccc3)C(=O)[C@H]12 | -0.288 (inactive) | 0.179 | 6.03 (inactive) | 1.38 (inactive) | 0.0146 (inactive) | 0.475 (inactive) | -0.056 | -0.0336 (inactive) | 0.143 (inactive) | 0.245 |
| O=c1cccc(-c2ccccc2)o1 | -0.766 (inactive) | -0.0099 | 3.18 (inactive) | 0.578 (inactive) | -0.891 (inactive) | 0.611 (inactive) | -0.548 | 0.227 (inactive) | -1.81 (inactive) | -0.322 |
| O=C1c2ccccc2[C@@]2(Cc3ccccc3N(Cc3ccccc3)C2=O)[C@H](c2ccc(CO)cc2)N1Cc1ccccc1C(F)(F)F | 0.165 (inactive) | 0.152 | 1.92 (inactive) | -0.0022 (inactive) | 0.678 (inactive) | -0.112 (inactive) | -0.106 | -2.24 (inactive) | 0.148 (inactive) | 1.77 |
| COC(=O)[C@@]1(Cc2ccc(F)cc2)[C@H]2c3cc(C(=O)N4CCCC4)n(CCc4ccc(OC)c(Br)c4)c3C[C@H]2CN1C(=O)c1ccccc1 | -0.71 (inactive) | 1.2 | 7.48 (inactive) | 1.5 (inactive) | 0.248 (inactive) | 1.33 (inactive) | 0.0028 | 0.0756 (inactive) | 0.742 (inactive) | 0.98 |
| CC(C)C(CO)N1C(=O)[C@@H]2[C@H]3C(=O)OCC=C[C@H]3OC23C=CCN(c2ccc4ccccc4c2)C(=O)[C@@H]13 (stereo not given in full) | -0.165 (inactive) | -0.147 | 0.244 (inactive) | 0.884 (inactive) | 0.686 (inactive) | 0.6 (inactive) | -0.575 | 0.902 (inactive) | 0.357 (inactive) | 1.74 |
| C=CC[C@@]1(C(=O)NCCN2CCOCC2)N=C(c2ccc(OCCCO)cc2)O[C@@H]1c1ccccc1CN=[N+]=[N-] | -0.121 (inactive) | 0.0193 | 24.4 (active) | 13.4 (active) | 2.29 (inactive) | 0.203 (inactive) | 1.15 | -0.842 (inactive) | 0.908 (inactive) | -0.701 |
| [N-]=[N+]=NCc1ccccc1[C@@H]1OC(c2ccc(OCCCO)cc2)=N[C@]1(Cc1ccccc1)C(=O)O | -0.235 (inactive) | 0.0429 | 15.6 (active) | 2.07 (inactive) | -0.143 (inactive) | 0.786 (inactive) | -0.117 | 0.174 (inactive) | 1.1 (inactive) | 1.74 |
| CN(C)CCCN1C(=O)[C@@]2(c3ccc([N+](=O)[O-])cc3)CC(=O)N(C3CCCCC3)[C@@H]2c2ccc(CO)cc21 | 0.493 (inactive) | 0.412 | -0.275 (inactive) | -0.249 (inactive) | -1.12 (inactive) | -1.73 (inactive) | 0.759 | -0.209 (inactive) | 0.632 (inactive) | 0.56 |
| CC(C)(C)OC(=O)CC[C@@]1(C(=O)NCC(O)CO)N=C(c2ccc(OCCCO)cc2)O[C@@H]1c1ccccc1 (stereo not given in full) | -0.0744 (inactive) | 0.0004 | 20.4 (active) | 2.42 (inactive) | 0.384 (inactive) | 0.519 (inactive) | 0.0391 | 0.0533 (inactive) | 0.626 (inactive) | 1.45 |
